Laboratory results from PubChem BioAssay (NCATS).
Results filed as inconclusive are left out. Where a call stands in place of a potency, no number is given. Activity calls are given as the source filed them. Calls come from the whole dose curve; as a rule, active = well fitted cell-killing curve with a large enough effect; inconclusive = small, poorly fitted or top-dose-only effect, or effect the other way; inactive = no such curve, though single readings can be large or run the other way.

Experiment: Quantitative High-Throughput drug screen in 47 multiple myeloma cell lines against the NCATS MIPE library collection: MM1S_ATCC cell viability assay (AID 1918980); note: nearly all actives have a fitted effect of over 45% in size
Conditions: MM1S myeloma viability, CellTiter-Glo ATP luminescence, 48 h; series mostly up to 45.8 µM
In short: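 500 cells/well; MIPE 4.0 drugs pin-transferred; 48 h, 37C, 5% CO2. CellTiter-Glo, 5 min RT, luminescence. Controls: DMSO 100%, media 0%.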
Potency is the fitted concentration of half-maximal effect.

Compound | Potency
Cn1cc(C=CC(=O)c2cccc(F)c2)cc1C=CC(=O)NO | 14.8 µM (active)
Nc1nc(N)c2nc(-c3cccc(O)c3)c(-c3cccc(O)c3)nc2n1 | 14.8 µM (active)
N[C@H]1CN(c2c(F)cc3c(=O)c(C(=O)O)cn(C4C[C@@H]4F)c3c2Cl)CC12CC2 (some centres undefined) | inactive
C=C(C)[C@@H]1CC[C@]2(C(=O)O)CC[C@]3(C)[C@H](CC[C@@H]4[C@@]5(C)CC[C@H](O)C(C)(C)[C@@H]5CC[C@]43C)[C@@H]12 | inactive
CC[C@H]1OC(=O)[C@H](C)[C@@H](O[C@H]2C[C@@](C)(OC)[C@@H](O)[C@H](C)O2)[C@H](C)[C@@H](O[C@@H]2O[C@@H](C)C[C@H](N(C)C)[C@@H]2O)[C@](C)(O)C[C@@H](C)C(=O)[C@H](C)[C@@H](O)[C@]1(C)O | inactive
CC(=CC(=O)Nc1ccccc1C(=O)O)c1ccc2ccccc2c1 | 8.33 µM (active)
CCOC(=O)C=C[C@H](C[C@@H]1CCNC1=O)NC(=O)[C@@H](CC(=O)[C@@H](NC(=O)c1cc(C)on1)C(C)C)Cc1ccc(F)cc1 | inactive
COC(=O)C1C2CC3c4[nH]c5cc(OC)ccc5c4CCN3CC2CC(OC(=O)c2cc(OC)c(OC)c(OC)c2)C1OC (centres undefined) | 14.8 µM (active)
Cn1c(Nc2ccc(C(F)(F)F)cc2)nc2cc(Oc3ccnc(-c4ncc(C(F)(F)F)[nH]4)c3)ccc21 | 9.35 µM (active)
O=C(O)CCCCCC(=O)NN=C1CCCC1 | inactive
C[C@H](CCC(=O)O)[C@H]1CCC2C3C[C@H](O)[C@@H]4C[C@H](O)CC[C@]4(C)C3CC[C@@]21C (some centres undefined) | inactive
COC(=O)[C@@H]1[C@H]2C[C@@H]3c4[nH]c5ccccc5c4CCN3C[C@@H]2CC[C@@H]1O | inactive
COc1cc(C(=O)NC2CCN(C)CC2)ccc1Nc1ncc2c(n1)N(C1CCCC1)CCC(=O)N2C(C)C | 1.05 µM (active)
CN1[C@H]2CC(OC(=O)[C@@H](CO)c3ccccc3)C[C@H]1[C@H]1O[C@H]12 (some centres undefined) | inactive
O=C(O)C[C@H](O)C[C@H](O)C=Cc1c(C2CC2)nc2ccccc2c1-c1ccc(F)cc1 | 5.26 µM (active)
O=[N+]([O-])c1cn2c(n1)OC[C@@H](OCc1ccc(OC(F)(F)F)cc1)C2 | 2.64 µM (active)
C[C@]12CCC(=O)C=C1[C@@H]1CC1[C@H]1[C@H]3[C@@H]4C[C@H]4[C@@]4(CCC(=O)O4)[C@@]3(C)CC[C@H]12 (some centres undefined) | inactive
CCC[C@H]1C[C@H](C(=O)N[C@@H]([C@@H]2O[C@@H](SC)[C@@H](O)[C@@H](O)[C@@H]2O)[C@H](C)Cl)N(C)C1 | inactive
CC(=O)N1CCN(c2ccc(OCc3nn(C)c(C)c3-c3cccc4c(CCCOc5cccc6ccccc56)c(C(=O)O)n(Cc5cccnc5)c34)cc2)CC1 | 0.0372 µM (active)
